KDM5B inhibitor – inhibitors of human KDM5B histone demethylase; Q9UGL1; KDM5B demethylase, FDH-coupled NADH fluorescence (FDH is formaldehyde dehydrogenase); Potency, µM (series often up to 57.7 µM), most hits filed as inhibitors; 2.6% of 220,000 active; AID 1347165; active = well fitted inhibition curve with a large enough effect; note: 0% is about no effect; nearly all actives have a fitted effect of over 70% in size
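Coupled FDH/NAD⁺ fluorescence readout. KDM5BΔAP 200 nM final; compound titration, 10 min RT preincubation; substrate mix 12.5 µM H3K4me3, 25 µM 2-OG, 50 µM Fe(II), 100 µM ascorbate, 0.25 mM NAD⁺, 0.25 U/mL FDH; ΔRFU over 30 min.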
* marks the source's active call; other numbers are inactive results; i = inactive. Shown is part of a subset that was picked to be rich in hits. Potency is the fitted concentration of half-maximal effect.

SMILES	KDM5B inhibitor
CC(C)(CNC(=O)CCCNC(=O)C1CC1)c1ccc(Br)cc1	i
CN(C)C[C@@H]1CN(c2ncccn2)C[C@H]1NC(=O)c1cccc(F)c1	20µM*
CCOC(=O)/C(C#N)=C/c1cc(Br)ccc1OCc1ccccc1Cl	i
Cc1ccc(Nc2ncncc2-c2nc(-c3ccccc3)no2)cc1F	i
O=C(NCCCN1CCOCC1)c1cccnc1N1CC2CC(C1)[C@H]1CCCC(=O)N1C2 (stereo not given in full)	28.2µM*
O=C(NCc1ccc2c(c1)OCO2)c1nc(-c2cccnc2)c2ccccn12	i
Cc1cc(NC(=O)C(C)SCC(=O)Nc2ccccc2)no1 (stereo not given)	i
O=C(NC1CC1)c1cccc(NC(=O)c2nn(Cc3ccccc3)c(=O)c3ccccc23)c1	i
CC(=O)N1CCC(N2CCC[C@H]2c2nc(-c3ccc(-n4ccnc4)nc3)no2)CC1	i
CC(Cc1ccc(Br)cc1)NC(=O)C1CCCCC1 (stereo not given)	i
Cc1cc(SCC2CCCCO2)nc2ccccc12 (stereo not given)	i
Nc1c(C(=O)NC2CCCC2)cnn1-c1ccccc1	i
O=C(COc1ccccc1)NCCc1csc(-c2cccnc2)n1	i
COc1ccc2[nH]c3c(c2c1)CCNC31CCN(C(=O)C2CC=CC2)CC1	22.4µM*
Brc1cccc(-c2noc(CCc3nc4ccccc4[nH]3)n2)c1	i
O=C(NCc1ccncc1)c1cc(=O)c2ccccc2o1	i
COc1cccc(C(=O)OCCOc2ccccc2Cl)c1O	i
O=C(Cc1ccc(Cl)cc1)N1CCC2(CC1)NC(=O)N(c1cccc(F)c1)N2	i
COC(=O)C1CCN(Cc2cc(=O)oc3c(C)c(C)ccc23)CC1	i
CCCOc1ccc(NC(=O)c2cccc(OCC)c2)c2cccnc12	i
COCCn1c(SC(C)C(=O)Nc2ccc(Cl)cn2)nc2ccccc21 (stereo not given)	i
Cc1ccc(CN2C(=O)C3(c4ccccc42)N(c2ccc(F)c(Cl)c2)C(=O)CS3(=O)=O)cc1 (stereo not given)	i
COc1ccc(/C=C2\N=C(SC)SC2=O)cc1	i
C#CCNC(=O)C[C@@H]1c2nc(NC(=O)c3ccc(C(C)(C)C)cc3)sc2C[C@@H]2[C@](C)(CO)[C@H](O)CC[C@]21C	31.6µM*
Cc1ccc(-n2c(SCC(=O)Nc3ccccc3F)nc3c(=O)[nH]cnc32)cc1	i
SMILES	KDM5B inhibitor
Cc1cc(-c2ccc(NC(=O)CC#N)c(C)c2)ccc1NC(=O)CC#N	i
CC(=O)NCCNc1nc(-c2ccccc2)nc2ccccc12	i
O=C(NCC(=O)N1CCCC1)C(=O)Nc1cccc2[nH]ccc12	i
O=C(NCc1coc(-c2cccs2)n1)c1cc(F)cc(F)c1	i
CCCc1cc(=O)n2[nH]c(NC(=O)Cc3ccccc3)nc2n1	i
O=C(c1ccncc1)N1CC2CCC(C1)N2Cc1ccc(-c2cccs2)cc1	79.4µM*
Cc1ccc(C(=O)NC(=S)NNC(=O)C2CC2)cc1	i
O=C(Nc1ccccc1C(=O)OCC(=O)N1CCCC1=O)c1ccco1	i
COc1ccc(C(CC(=O)N2CCCCC2)c2c[nH]c3ccccc23)cc1OC (stereo not given)	i
O=C(N[C@@H]1C[C@H](Cn2cc(CN3CCS(=O)(=O)CC3)nn2)[C@@H](O)[C@H]1O)c1cncnc1	14.1µM*
Cc1ccc(NC(=O)Cc2n[nH]c(=O)c3ccccc23)c(O)c1	i
CCC1CCCCN1CCCNC(=O)c1cc2c(Cl)nc3ccc(C)cc3c2s1 (stereo not given)	i
Cc1ccc(COC(=O)c2ccc(Cl)c(S(=O)(=O)N3CCCCC3)c2)cc1	i
O=C(Cc1ccc(F)cc1)NNC(=O)c1ccc2[nH]c3c(c2c1)CCCC3	i
COc1cc(F)ccc1-c1ccnc2nc(C3CCC3)nn12	28.2µM*
Cc1ncsc1C(=O)/C=C/c1cccs1	i
COC(=O)[C@@H]1Cc2ncn(Cc3ccc(OC)cc3)c2CN1C(=O)C1CCCCC1	i
COCCc1noc([C@@H]2CN(CC3CCCCC3)C[C@H]2CO)n1	i
O=C(NCc1cccnc1)C1(c2cccc(C(F)(F)F)c2)CCOCC1	i
COc1cccc(CN2CCC3(CC2)Cc2ccccc2CNC3=O)c1	i
N#Cc1ccc(C(=O)N2CCCC(CO)CCNC(=O)CC2)cc1 (stereo not given)	i
COC(=O)c1ccc(C(=O)O)cc1	i
CCNc1c(NC(=O)NCc2ccc(C)cc2)c(=O)oc2ccccc12	i
Cc1cccc(N2CCN(C(=O)CNC(=O)NCc3ccc(F)cc3)CC2)c1	i
C[C@H](C(=O)N1CCCC1)C1CC[C@@]2(C)Cc3sc(-c4ccccc4)nc3[C@@H](C)[C@@H]2[C@H]1O (stereo not given in full)	31.6µM*
SMILES	KDM5B inhibitor
Cn1c(C(=O)N2CCNc3cnc(Nc4ccccc4)nc3C2)cc2ccccc21	i
O=[S+]([O-])(c1ccncc1)c1nnn2c1nc(N1CCOCC1)c1ccccc12	i
COc1cc(F)ccc1-c1cc2c(ccn2C)c(C(=O)NCc2cccnc2)n1	39.8µM*
Cc1ccsc1C(=O)N1CCCC(c2noc(COc3ccccc3F)n2)C1 (stereo not given)	i
CN(C)C(=O)c1cccnc1OC1CCN(C(=O)c2cccc(F)c2)C1 (stereo not given)	i
COc1ccc(C(=O)NCCc2noc(-c3ccncc3)n2)cn1	i
c1ccc(-c2noc(-c3cncnc3NCC3CCCCC3)n2)cc1	28.2µM*
COc1ccc2oc(=O)c(S(=O)(=O)c3ccc(C)c(C)c3)cc2c1	i
COC(=O)c1ccc(COc2ccccc2Br)cc1	i
CCOc1ccc(-c2cc3c(=O)n(CC(=O)Nc4cc(F)ccc4C)ccn3n2)cc1	i
O=S(=O)(Cc1ccc(F)cc1)N1CCc2ccccc21	i
COC(=O)CCCNC(=O)c1ccccc1CSc1nc2ccccc2o1	i
O=C(N[C@@H]1CN(c2ccncn2)C[C@H]1CO)c1ccco1	i
CCOC(=O)Cc1csc(NC(=O)c2nc(C)n(-c3ccc(Cl)cc3)n2)n1	i
O=C(Nc1ccc(C2(C(=O)NCc3ccccn3)CCCCC2)cc1)C1CC1	i
Cc1ccc(C)c([S+](=O)([O-])c2nnn3c2nc(NCc2ccncc2)c2ccccc23)c1	89.1µM*
CC(=O)N1CCC(N2CC[C@@H](CO)N(C)c3ncccc3C2)CC1	35.5µM*
CCNC(=O)C1CCN(S(=O)(=O)c2c(C)nn(CC(=O)N3CCc4ccccc43)c2C)CC1	i
Cc1ccc(NC(=O)c2nn(Cc3ccccc3)c(=O)c3ccccc23)cc1F	i
COC[C@H]1CCCN1Cc1nc(C2(O)CCN(C(C)C)CC2)cs1	i
O=C(/C=C/c1ccccc1)Nc1cccc(Oc2ccccc2)c1	i
COc1ccc(-c2nc(SCC(=O)N3CCCc4ccccc43)n3[nH]c(=O)cc3n2)cc1	i
Cc1ccc(-n2c(SCC(=O)NC(N)=O)nnc2N2CCCCC2)cc1	i
CN(C)C[C@@H]1CN(C2CCOCC2)C[C@H]1NC(=O)c1cc2ccccc2[nH]1	28.2µM*
Nc1nc(Nc2ccc(F)cc2)sc1C(=O)c1ccccc1Cl	i
SMILES	KDM5B inhibitor
O=C(NCc1nnc2ccc(-c3ccccc3)nn12)c1cccc(C(F)(F)F)c1	31.6µM*
COc1ccc(S(=O)(=O)NCc2ccco2)cc1C(C)(C)C	i
Cc1ccc(NC(=O)CCn2ccn3nc4c(c3c2=O)CCCC4)cc1C	i
Cn1c(CNC(=O)c2cccc(C3CCNC3)c2)nc2ccccc21 (stereo not given)	i
Cc1cnc(C(=O)N[C@@H]2CCC[C@@H]2C(=O)NCc2ccc3c(c2)OCO3)cn1	i
CC(C)S(=O)(=O)N1CC(Oc2ccc(-c3noc(-c4cccnc4)n3)cc2)C1	28.2µM*
CNC(=O)c1cccc2c(C)nnn12	31.6µM*
CSc1ncc(C(=O)NCc2ccc(Cl)cc2)c(C(F)(F)F)n1	i
